# A selection: hits, their analogues and other compounds. The true share with any hit is near 3.3%.
# HCV inhibitor: inhibitors of hepatitis C virus infection. AID 651820. Potency, µM (titrated, usually from 41.8 µM), without a hit: top-dose activity change, negative = inhibition, most hits filed as inhibitors. 340,000 compounds, 3.4% hits. Huh7.5.1 HCVcc-Cre infection, luciferase reporter, 44 h; active = well fitted inhibition curve with a large enough effect; inconclusive = small, poorly fitted or top-dose-only effect, or another doubt; inactive = no such curve, though single readings can be large or run the other way
#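 Cells (1,000/well) were plated 4 h before compound, then infected with HCVcc-Cre virus (~0.5 moi). After 44 h further culture, infection was read as luciferase luminescence following a 15 min substrate incubation at room temperature.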
# VACV mCherry inh: vaccinia inhibition (mCherry reporter) | Vaccinia virus mCherry reporter infection, fluorescence | 310,000 compounds, 0.63% hits | Potency, µM (titrated, usually from 36.5 µM), for the others: top-dose activity change, negative = inhibition, hits mostly inhibitors; calls by dose curve; tested in A549 cells; also: nearly all actives have a fitted effect of over 35% in size
# VACV Venus inh: inhibitors of vaccinia virus (Venus reporter); Vaccinia virus Venus reporter expression, fluorescence; Potency, µM (titrated, usually from 36.5 µM), for the others: top-dose activity change, negative = inhibition, usual class: inhibitors; 330,000 compounds, 0.46% hits; AID 720580; calls by dose curve; tested in A549 cells; also: nearly all actives have a fitted effect of over 30% in size
# The depositor's hits bear a star; i = inactive; ? = inconclusive; . = no result given; [ ] = another dose, or the depositor's remark. % is scaled to controls: 0 for no effect and ±100 for the full control effect; potency is read from the fitted curve at half-maximal effect.
SMILES,HCV inhibitor,VACV mCherry inh,VACV Venus inh
CCC(O)CNC(=O)c1cnn(-c2nccc(-c3cc(C)sc3C)n2)c1C1CC1 (stereo not drawn),.,-25%,-12%
CC[C@]12c3[nH]c4cc(-c5ccco5)ccc4c3CCN1C(=O)[C@@H](CC(=O)NCCCN(C)C)C[C@@H]2C(=O)N1CCN(C(=O)c2ccco2)CC1,2%,i,-10%
CC(=O)c1sc(NC(=O)c2ccccc2F)nc1-c1ccccc1,-15%,i,-13%
O=C(Cc1cccs1)Nc1ccc(F)cc1,11%,.,.
C=CCOC(=O)Cn1cnc2c(sc3nc(C)cc(C)c32)c1=O,-6%,-6%,-16%
CCCOc1ncnc2c1[nH]c1ccc(C)cc12,13µM*,.,.
CS(=O)(=O)Nc1cccc(NC(=O)C2Cc3c(-c4cccc(F)c4)ccnc3O2)c1 (stereo not drawn),.,8.9µM*,10µM*
CC[C@H](C)[C@H]1O[C@]2(C=C[C@@H]1C)C[C@@H]1C[C@@H](C/C=C(\C)[C@@H](O[C@H]3C[C@H](OC)[C@@H](O[C@H]4C[C@H](OC)[C@@H](O)[C@H](C)O4)[C@H](C)O3)[C@@H](C)/C=C/C=C3\CO[C@@H]4[C@H](O)C(C)=C[C@@H](C(=O)O1)[C@]34O)O2,.,-21%,-14%
C=CCC(O)(CCN1CCCCC1)c1ccccc1 (stereo not drawn),-6%,.,-15%
CCOc1ccc(-n2cc(-c3ccccc3)c3c(N4CCOCC4)ncnc32)cc1,11µM*,-16%,-9%
Cc1nc(CCNC(=O)c2cc(COc3ccc(F)cc3Cl)on2)sc1C,-28%,.,.
CC(C)(C)OC(=O)C[C@@H]1C/C=C\C[C@@H](CC(=O)N(CCO)Cc2ccccc2)C(=O)N2CCC[C@H]2COC1=O,-2%,-14%,-13%
Cc1ccc(C)c(SCC(=O)Nc2cccc(S(=O)(=O)NC3=NCCCCC3)c2)c1,?,i,-17%
COc1ccc(-n2nc([N+](=O)[O-])c(=NCCc3ccc(OC)c(OC)c3)n2O)cc1,13µM*,-23%,-14%
Cc1cc(O)c2c(C)c(CC(=O)N3CCCCC3)c(=O)oc2c1,.,-10%,2%
Cc1ccc(-c2cc(-c3ccccc3[N+](=O)[O-])[nH]n2)c(O)c1,-29%,.,.
COc1ccc2c(c1)OC(C)CN(CCNC(=O)c1csc(-c3cccs3)n1)C2 (stereo not drawn),.,-6%,14%
CC(C)CC(N)c1csc(NC(=O)NCCc2ccccc2)n1 (stereo not drawn),.,19%,-13%
CCOC(=O)C1=C(C)Nc2sc(C(=O)c3ccc(F)cc3)c(N)c2C1c1ccc(C(=O)OC)cc1 (stereo not drawn),7.1µM*,i,-8%
O=C(Nc1ccc(Br)cc1)C(c1ccccc1)c1ccccc1,3%,6%,4%
COc1ccc(NC(=O)/C(Cl)=C(/Cl)S(=O)(=O)Cc2ccccc2)cn1,3.5µM*,.,22µM*
Cc1ccc(-c2cc(-c3ccc(C)cc3)[n+](-c3ccc(C(=O)[O-])cc3)c(-c3ccc(C)cc3)c2)cc1,2.5µM*,-13%,-12%
COc1cc(N/N=C/c2ccccc2O)ncn1,?,14µM*,?
COC(=O)C(C)Sc1nnc2cc(C)c3cc(C)cc(C)c3n12 (stereo not drawn),.,-9%,-1%
Cc1nn2c(=O)cc(COC(=O)c3ccc(NC(=O)c4cccc(Br)c4)cc3)nc2s1,.,-7%,-26%
SMILES,HCV inhibitor,VACV mCherry inh,VACV Venus inh
Cc1cc2ccccc2cn1,.,-10%,-5%
O=c1ccn(C2OC(COP(=O)(O)OP(=O)(O)OP(=O)(O)O)C(O)C2O)c(=O)[nH]1 (stereo not drawn),.,i,0%
COc1ccc(CN2CC[C@H]3C=CC[C@@H](C(=O)Nc4ccc(Cl)cc4Cl)[C@H]3C2=O)cc1OC,.,-24%,?
Cc1ccc(C)c(CN2C[C@H](Sc3ccccn3)C[C@H]2C(=O)Nc2ccc3sc(C)nc3c2)c1,.,i,1%
CCn1c2ccccc2c2cc(CN3CCN(S(=O)(=O)CC)CC3)ccc21,7%,.,.
C[C@@H]1[C@H](c2ccccc2)OCCS(=O)(=O)N1Cc1cccc(C(F)(F)F)c1,.,-15%,-11%
CC(C)c1ccc(NC(=O)c2cc3c([nH]c2=O)CC(C)(C)CC3=O)cc1,.,22%,-4%
C[n+]1c(-c2ccccc2)cc(-c2ccc(Cl)cc2)cc1-c1ccccc1,-20%,i,-6%
Brc1ccc(OCc2ccccc2)c(CNCc2ccncc2)c1,10µM*,.,.
O=[N+]([O-])c1ccc(/C=N/Nc2nc(N3CCCCC3)nc(N3CCCCC3)n2)o1,14µM*,.,.
Brc1cc2c(cc1CN1CCN(c3ccccc3)CC1)OCCO2,3%,?,5%
O=C(NCCNCC(O)COc1ccc(O)cc1)N1CCOCC1 (stereo not drawn),0.32µM*,i,-19%
COc1cc2nc(/C=C/c3cc(OC)c(OC)c(OC)c3)sc2cc1SC,10µM*,?,?
O=C(Nc1ccc(Br)cc1)c1cccc(N2C(=O)C3C4CCC(C4)C3C2=O)c1 (stereo not drawn),25µM*,-26%,-24%
